# PI5P4Ka inh – blocks human PI5P4K alpha kinase activity; max response, %; 330,000 tested, 1.2% active; AID 652105; PI5P4Kalpha enzyme, ADP-Glo luminescence, 60 min; hits give low values; active = max response of -50% or lower; inconclusive = between -30% and -50%; inactive = -30% or higher; also: value at the top dose of about 77 µM; % is scaled to controls: 0 for no effect and ±100 for the full control effect
#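 Human PI5P4Kalpha with substrate in 0.038 M HEPES pH 7.4, 0.28 mM EGTA, 0.1% CHAPS, 5% DMSO; reaction started with 5 microM ATP (final), 60 min at room temperature. ADP formed read by ADP-Glo luminescence.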
# BAZ2B inh – BAZ2B (human) inhibition. 360,000 tested, 4.4% active. Potency, µM (series often up to 114 µM), inactives show at the highest dose activity change, negative = inhibition, usual class: inhibitors. AID 504333. Q9UIF8. AlphaScreen BAZ2B-H3K14Ac peptide displacement; also: potency is read from the fitted curve at half-maximal effect; % is scaled to controls: 0 for no effect and ±100 for the full control effect; nearly all actives have a fitted effect of over 60% in size
#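 Inhibition is scored as reduced AlphaScreen emission. The BAZ2B/b-H3(5-23)K14Ac complex (50 nM each) in PBS pH 7.4, 0.01% Tween-20 meets compound (up to 110 uM) for 30 min at RT before bead addition.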
# JMJD2A Tudor inh – inhibitors of human JMJD2A Tudor domain; O75164; AlphaScreen JMJD2A-Tudor / H3K4me3 peptide binding; Potency, µM (highest dose often 114 µM), for inactives: at the highest dose activity change, negative = inhibition, most hits filed as inhibitors; 390,000 tested, 4.4% active; AID 504339; also: potency is read from the fitted curve at half-maximal effect; % is scaled to controls: 0 for no effect and ±100 for the full control effect; nearly all actives have a fitted effect of over 50% in size
# G9a inh – inhibitors of human histone lysine methyltransferase G9a; Potency, µM (titrated, usually from 102 µM), for inactives: at the highest dose activity, negative = inhibition, actives largely listed as inhibitors; 350,000 tested, 8.8% active; G9a H3K9 monomethylation, AlphaScreen, 2 h; also: potency is read from the fitted curve at half-maximal effect; % is scaled to controls: 0 for no effect and ±100 for the full control effect; nearly all actives have a fitted effect of over 75% in size
# Target sequence (Q96KQ7 913-1193 limits assumed): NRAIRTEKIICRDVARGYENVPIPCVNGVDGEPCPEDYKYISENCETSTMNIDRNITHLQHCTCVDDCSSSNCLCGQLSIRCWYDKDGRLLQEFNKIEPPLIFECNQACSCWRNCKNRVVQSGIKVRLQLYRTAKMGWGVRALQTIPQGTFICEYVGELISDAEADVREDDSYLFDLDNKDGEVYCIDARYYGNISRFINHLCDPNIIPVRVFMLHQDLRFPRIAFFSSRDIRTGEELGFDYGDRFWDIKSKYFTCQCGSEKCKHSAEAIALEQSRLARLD
#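 AlphaScreen detection with an anti-monomethyl H3K9 antibody quantified product after a 2 h room-temperature reaction containing 500 nM biotinylated H3K9 peptide, 20 µM SAM and 20 nM enzyme, which had been preincubated 15 min with compound.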
# HP1b binding inh – HP1-beta chromodomain-methylated histone interaction inhibition; AlphaScreen HP1-beta / biotin-H3K9me3 peptide binding; Potency, µM (doses to about 114 µM), for inactives: top-dose activity change, negative = inhibition, actives largely listed as inhibitors; 390,000 tested, 0.56% active; AID 540317; also: potency is read from the fitted curve at half-maximal effect; nearly all actives have a fitted effect of over 70% in size
# Target sequence (P83916 whole entry, looked up): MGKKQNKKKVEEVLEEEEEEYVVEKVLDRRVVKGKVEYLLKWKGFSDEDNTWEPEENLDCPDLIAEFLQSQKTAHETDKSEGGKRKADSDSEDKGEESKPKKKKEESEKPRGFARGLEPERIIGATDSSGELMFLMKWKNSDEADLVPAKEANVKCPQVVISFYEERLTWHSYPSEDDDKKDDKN
#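 AlphaScreen: HP1-beta (50 nM) preformed 30 min with biotin-H3(1-18)K9me3 peptide (50 nM) in PBS pH 7.4, 0.01% Tween-20. Compound added for 30 min at RT, then streptavidin donor/nickel chelate acceptor beads (10 ug/mL) for 30 min.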
# PLK1 PBD block – blocks phosphopeptide binding to human PLK1 polo-box domain. 360,000 tested, 2.8% active. Potency, µM, without a hit: max response, negative = inhibition, most hits filed as inhibitors. Plk1 PBD binding of FITC phosphopeptide, fluorescence polarization. P53350; also: potency is read from the fitted curve at half-maximal effect; series mostly up to about 57 µM; % is scaled to controls: 0 for no effect and ±100 for the full control effect; nearly all actives have a fitted effect of over 65% in size
# Numbers without * were called inactive; ? = inconclusive; nt = not tested or not shown; ! = repeats disagree; [ ] = another dose, or the depositor's remark. Sampled rows, rich in hits. Any-hit rate of the full collection: about 12%. Unless noted, calls follow the shape of the dose curve; as a rule, active = well fitted curve in the direction sought with a large enough effect; inconclusive = small, poorly fitted or top-dose-only effect, or another doubt; inactive = no such curve, though single readings can be large; an effect the other way counts as inactive or inconclusive.
SMILES,PI5P4Ka inh,BAZ2B inh,JMJD2A Tudor inh,G9a inh,HP1b binding inh,PLK1 PBD block
NNc1nc2cc3c(cc2s1)OCCO3,?,?,-3%,71µM*,25%,?
CC1=CSC2=NS(=O)(=O)CCN12,-3,-5%,-11%[11.4 µM],-5%,-6%,24µM*
CCCN(CCC)C(=O)Cn1c(SCc2cccc(F)c2)nc2cccnc21,nt,1%,-17%,-1%[59 µM],-7%,nt
CCOC(=O)c1cc(-c2ccccc2)sc1NC(=O)C(C)C,0,7%,-21%[57.1 µM],-21%,?,30µM*
O=C(COC(=O)Cn1cnc2ccccc2c1=O)NCCC1=CCCCC1,3,5%,-16%,11µM*,23%,-6%
CCCCN(C)C(=O)c1ccc(Nc2nc(C(N)COCc3ccccc3)cs2)nc1 (configuration not stated),1,nt,nt,nt,nt,12%
Cc1cccc(COc2ccc(/C=N/NC(=O)c3nnn(-c4nonc4N)c3C)cc2)c1,-12,-4%,?,72%,17%,21µM*
CCn1c(SCC(=O)N/N=C/c2ccccc2OCC(=O)O)nnc1-c1ccc(OC)cc1,-1,56µM*,-18%,-23%,-7%,-9%
CCOC(=O)c1oc2ccccc2c1CN1CCN(c2ccccc2)CC1,7,56µM*,79µM*,?,-17%,2%
COc1ccc(CCNC(=O)CNCC2CCCO2)cc1OC (configuration not stated),nt,?,3.5µM*,8.9µM*,?,-12%
NC(=O)c1ccc(NC(=S)NCc2ccco2)cc1,4,1%,-18%,50µM*,14%,-5%
COc1cccc(-c2ccc3c(c2)N(Cc2ccc(F)cc2)C(=O)C(C)S3)c1 (configuration not stated),20,nt,nt,nt,nt,5%
COc1ccc(C)cc1NC(=O)n1ncc2cc(Cl)ccc21,-2,-5%,-4%,12%,40%,4%
Cn1c(C(O)c2ccc3c(c2)OCO3)nc2ccccc21 (configuration not stated),-1,12%,8%,-4%[12.7 µM],25%,2%
Cc1nc2c(-c3ccccc3)c(C)nn2c(C)c1CCC(=O)Nc1ccccc1F,nt,-2%,7%,12%[59 µM],20%,nt
CCCN(CCC)c1nc2ccccc2nc1C(C#N)C(=O)OCCOC (configuration not stated),2,-31%,-10%,-24%[59 µM],9%,2%
CN(C)c1ccc(C(CN)c2c[nH]c3ccccc23)cc1 (configuration not stated),-12,11µM*,35µM*,32µM*,?,-6%
O=[N+]([O-])c1ccc(/C=[N+](\[O-])[C@@H]2CCCC[C@@H]2/[N+]([O-])=C/c2ccc([N+](=O)[O-])o2)o1,9,2.5µM*,-35%,50µM*,-10%,-6%
Cn1nccc1C(=O)N1CCCC(N2CCN(c3cccc(C(F)(F)F)c3)CC2)C1 (configuration not stated),nt,-13%,nt,?,nt,nt
Cc1ccccc1N1CCN(C(=S)c2ccccc2)CC1,-1,-9%,-7%,-1%[59 µM],24%,-6%
COc1cccc(-n2c(C)nc3c(cnn3-c3ccc(Cl)cc3)c2=O)c1,-13,8%,-9%[11.4 µM],1%[12.7 µM],-11%,21µM*
Cc1ccccc1OCc1ccc(-c2nc(C#N)c(NCc3cccnc3)o2)o1,nt,32µM*,16µM*,11µM*,-12%,nt
CC(C)C[C@H](NC(=O)OCC1c2ccccc2-c2ccccc21)C(=O)O,8,nt,-15%,nt,11%,-8%
Cc1cc(Cl)c(O)c(-n2nc3ccccc3n2)c1,3,0%,-25%[11.4 µM],nt,18%,24µM*

# High-throughput results deposited in PubChem BioAssay by National Center for Advancing Translational Sciences (NCATS).
